Screening results from PubChem.
Only some compounds are listed: those with a hit (about 1.7% of all), similar ones and a draw of the others.
EBV gp42 inh: EBV gp42 inhibition | Q1HVG2 | Fluorescence polarization binding assay, mP read-out | inhibition, % (tested at 21.74 µM) | 0.42% of 220,000 active | AID 1085; in the data active = inhibition above about 50%
MLLE-PAM2 inh: blocks PAM2 peptide binding to the PABP1 MLLE domain; P11940; GST-MLLE / FITC-PAM2 fluorescence polarization; inhibition, % at 20 µM; 0.36% of 360,000 active; in the data active = inhibition above about 35%, passing the limit was not always enough
eIF4E-4G inh: eIF4E/eIF4G interaction inhibition in translation initiation; inhibition, % at 21.7 µM; 0.37% of 220,000 active; TR-FRET eIF4E-eIF4GI(517-606) binding, 2 h;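 active = inhibition above about 30%, limit read from the data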
Target sequence (P63073 whole entry, looked up): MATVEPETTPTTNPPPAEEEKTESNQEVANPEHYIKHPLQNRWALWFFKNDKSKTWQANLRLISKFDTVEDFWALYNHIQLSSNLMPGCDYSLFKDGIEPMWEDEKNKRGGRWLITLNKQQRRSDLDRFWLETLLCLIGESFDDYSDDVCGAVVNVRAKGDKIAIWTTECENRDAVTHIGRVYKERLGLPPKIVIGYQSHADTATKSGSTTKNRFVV
Target sequence (Q04637 whole entry, looked up): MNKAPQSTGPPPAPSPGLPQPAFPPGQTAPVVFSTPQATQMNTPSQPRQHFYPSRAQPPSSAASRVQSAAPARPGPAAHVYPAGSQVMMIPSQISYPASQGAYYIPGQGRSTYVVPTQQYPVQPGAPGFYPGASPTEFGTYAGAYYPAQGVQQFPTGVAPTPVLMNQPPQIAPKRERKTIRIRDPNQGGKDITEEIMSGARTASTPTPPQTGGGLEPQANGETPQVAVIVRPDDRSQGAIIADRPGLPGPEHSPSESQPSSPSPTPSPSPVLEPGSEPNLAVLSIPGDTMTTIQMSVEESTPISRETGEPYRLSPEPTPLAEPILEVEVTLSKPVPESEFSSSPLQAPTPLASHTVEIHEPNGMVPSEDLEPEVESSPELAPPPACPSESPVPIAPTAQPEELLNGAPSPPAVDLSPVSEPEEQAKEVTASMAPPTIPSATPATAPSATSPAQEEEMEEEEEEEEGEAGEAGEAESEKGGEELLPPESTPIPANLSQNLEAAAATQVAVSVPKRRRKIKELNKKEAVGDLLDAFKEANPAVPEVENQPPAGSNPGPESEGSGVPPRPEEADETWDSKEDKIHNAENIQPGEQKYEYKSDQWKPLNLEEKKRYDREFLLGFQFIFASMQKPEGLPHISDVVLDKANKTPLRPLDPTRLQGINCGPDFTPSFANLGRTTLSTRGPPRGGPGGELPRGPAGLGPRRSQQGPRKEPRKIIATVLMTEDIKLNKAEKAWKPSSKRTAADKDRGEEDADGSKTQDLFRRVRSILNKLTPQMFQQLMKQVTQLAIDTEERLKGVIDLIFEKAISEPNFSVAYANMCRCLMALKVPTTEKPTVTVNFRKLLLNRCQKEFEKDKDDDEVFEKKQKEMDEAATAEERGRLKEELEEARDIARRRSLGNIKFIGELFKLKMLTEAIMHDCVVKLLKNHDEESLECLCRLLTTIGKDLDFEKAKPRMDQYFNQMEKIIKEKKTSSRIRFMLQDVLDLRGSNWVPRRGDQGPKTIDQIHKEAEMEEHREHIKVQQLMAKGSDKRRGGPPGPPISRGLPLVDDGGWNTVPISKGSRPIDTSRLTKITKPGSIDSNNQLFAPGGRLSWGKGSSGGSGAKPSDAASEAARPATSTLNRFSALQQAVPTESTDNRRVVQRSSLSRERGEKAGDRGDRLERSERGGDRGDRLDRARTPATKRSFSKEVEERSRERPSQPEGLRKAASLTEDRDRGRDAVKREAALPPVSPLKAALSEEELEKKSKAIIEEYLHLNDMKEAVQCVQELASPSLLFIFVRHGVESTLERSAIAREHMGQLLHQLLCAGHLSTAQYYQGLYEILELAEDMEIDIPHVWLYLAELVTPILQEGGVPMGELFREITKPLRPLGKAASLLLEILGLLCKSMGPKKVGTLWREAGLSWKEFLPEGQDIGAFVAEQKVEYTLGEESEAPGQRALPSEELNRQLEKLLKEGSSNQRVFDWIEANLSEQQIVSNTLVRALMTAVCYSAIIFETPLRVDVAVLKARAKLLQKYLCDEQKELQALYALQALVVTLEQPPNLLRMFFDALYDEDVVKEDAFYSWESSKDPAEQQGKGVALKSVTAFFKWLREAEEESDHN
PABP polyA inh: blocks human PABP binding to poly(A) RNA. fluorescence polarization. P11940. 1% of 290,000 active. calls only at 35 µM;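 also: calls also rest on retests at 20 µM and on dose response follow-up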
eIF4H FP inh: inhibitors of RNA binding by human eIF4H | Q15056 | inhibition, % at 35 µM | eIF4H fluorescence polarization binding assay | 0.94% of 290,000 active;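 also: calls also rest on retests at 20 µM and on dose response follow-up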
A number is an active result; [ ] = dose if it differs, or a comment. Unless noted, no rule for the calls is given here.

CS(=O)(=O)N(CC(=O)NC1CC1)C1CCCCC1 was read as EBV gp42 inh inactive, MLLE-PAM2 inh inactive, eIF4E-4G inh inactive, PABP polyA inh inactive and eIF4H FP inh active.
`COc1ccccc1NC(=O)c1c(N=Cc2cccc([N+](=O)[O-])c2)cnn1C` gave EBV gp42 inh inactive, MLLE-PAM2 inh inactive, eIF4E-4G inh 46, PABP polyA inh inactive and eIF4H FP inh inactive.
Screening CCCNC(=O)COc1coc(CN2CCN(c3ccccc3F)CC2)cc1=O returned MLLE-PAM2 inh inactive.
COc1ccc(C=Nc2ccc3[nH]ncc3c2)c(O)c1 was read as EBV gp42 inh inactive, MLLE-PAM2 inh inactive, eIF4E-4G inh inactive, PABP polyA inh active and eIF4H FP inh 77.4.
O=C(NCCCCc1ccccc1)c1ccc(F)cc1 was read as MLLE-PAM2 inh inactive.
O=C(N/N=C/c1cc(Br)c(Br)o1)c1ccc2c(c1)OCCO2 was read as EBV gp42 inh inactive, MLLE-PAM2 inh inactive, eIF4E-4G inh inactive, PABP polyA inh active and eIF4H FP inh 75.6.
CSCCC(NC(N)=O)C(=O)Nc1cccc(C#N)c1 (configuration not stated) was read as EBV gp42 inh inactive, MLLE-PAM2 inh inactive, eIF4E-4G inh inactive, PABP polyA inh inactive and eIF4H FP inh 53.
For CC(C)c1nnc(NC(=O)CS(=O)(=O)Cc2ccccc2)s1 the results were EBV gp42 inh inactive, MLLE-PAM2 inh 41, eIF4E-4G inh inactive, PABP polyA inh inactive and eIF4H FP inh inactive.
`COc1cc(OC)c(NC(=O)N2CCOCC2)cc1Cl` gave MLLE-PAM2 inh inactive, PABP polyA inh inactive and eIF4H FP inh inactive.
For Oc1ccc(/C=N/Nc2ccnc3cc(Cl)ccc23)c(O)c1O the results were MLLE-PAM2 inh inactive, PABP polyA inh inactive and eIF4H FP inh 66.9.
Screening Cc1c(C#N)c(NC(=O)CCl)n(Cc2ccccc2)c1C returned EBV gp42 inh inactive, MLLE-PAM2 inh inactive, eIF4E-4G inh inactive, PABP polyA inh inactive and eIF4H FP inh inactive.
Screening CCOC(=O)/C(C#N)=C/c1cccn1-c1ccc(Cl)cc1 returned EBV gp42 inh inactive, MLLE-PAM2 inh inactive, eIF4E-4G inh inactive, PABP polyA inh inactive and eIF4H FP inh inactive.
For NNc1nc2c(Cl)ccc(Cl)c2s1 the results were EBV gp42 inh inactive, MLLE-PAM2 inh inactive, eIF4E-4G inh inactive, PABP polyA inh active and eIF4H FP inh 62.
Cc1cc(NC(=O)CSc2nnc(NCc3ccccc3)s2)no1 was read as EBV gp42 inh inactive, MLLE-PAM2 inh inactive, eIF4E-4G inh 93.8, PABP polyA inh inactive and eIF4H FP inh inactive.
Screening Cc1ccc(-n2c(-c3cc(-c4ccco4)[nH]n3)n[nH]c2=S)c(Br)c1 returned EBV gp42 inh inactive, MLLE-PAM2 inh inactive, eIF4E-4G inh inactive, PABP polyA inh active and eIF4H FP inh inconclusive.
For O=C(CCS(=O)(=O)c1cccc2nsnc12)NCc1ccccc1Cl the results were EBV gp42 inh inactive, MLLE-PAM2 inh inactive, eIF4E-4G inh 33, PABP polyA inh inactive and eIF4H FP inh inactive.
O=C(O)/C=C/c1cnc2ccccc2c1 was read as EBV gp42 inh inactive, MLLE-PAM2 inh inactive, eIF4E-4G inh inactive, PABP polyA inh inactive and eIF4H FP inh inactive.
For COc1ccc(C)cc1NC(=O)c1c([N+](=O)[O-])cnn1C the results were MLLE-PAM2 inh inactive, PABP polyA inh inactive and eIF4H FP inh inactive.
`CC(=C\c1ccccc1)/C=C1/SC(=S)N(CCCC(=O)O)C1=O` gave MLLE-PAM2 inh inactive, PABP polyA inh inactive and eIF4H FP inh inactive.
Screening CC(C)(C)C1=CC=C(C(C)(C)C)C(=O)C1=O returned EBV gp42 inh inactive, eIF4E-4G inh inactive, PABP polyA inh inactive and eIF4H FP inh inactive.
For O=C(CSc1ncn(-c2ccccc2)n1)N1CCc2ccccc21 the results were EBV gp42 inh inactive, MLLE-PAM2 inh inactive, eIF4E-4G inh 31[fluorescence artefact?], PABP polyA inh inactive and eIF4H FP inh inactive.
Screening O=C(O)C1SCCN1S(=O)(=O)c1ccc(N=NN2CCOCC2)cc1 (configuration not stated) returned EBV gp42 inh inactive, MLLE-PAM2 inh inactive, eIF4E-4G inh inactive, PABP polyA inh inactive and eIF4H FP inh inactive.
`N#Cc1ccsc1NC(=O)COC(=O)c1ccc2ccccc2c1` gave EBV gp42 inh inactive, MLLE-PAM2 inh inactive, eIF4E-4G inh inactive, PABP polyA inh active and eIF4H FP inh inactive.
`CC(=O)N1CCc2[nH]c3ccc(C)cc3c2C1` gave MLLE-PAM2 inh inactive, PABP polyA inh active and eIF4H FP inh inconclusive.
For O=[N+]([O-])c1ccc(O)c(/C=N/n2c(-c3ccccc3)n[nH]c2=S)c1 the results were MLLE-PAM2 inh inactive, PABP polyA inh inactive and eIF4H FP inh inactive.
`CC1CN(C(=O)c2cccc(S(=O)(=O)Nc3ccc(Cl)cc3)c2)CC(C)O1` (configuration not stated) gave EBV gp42 inh inactive, MLLE-PAM2 inh inactive, eIF4E-4G inh inactive, PABP polyA inh active and eIF4H FP inh active.
For CC(C)CNC1=CC(=O)CC(c2ccco2)C1 (configuration not stated) the results were EBV gp42 inh inactive, MLLE-PAM2 inh inactive, eIF4E-4G inh inactive, PABP polyA inh active and eIF4H FP inh 108.3.
Screening CC1CCCCC1NC(=O)CNC(=O)c1ccco1 (configuration not stated) returned MLLE-PAM2 inh inactive.
For O=C(N/N=C/c1cccc([N+](=O)[O-])c1)c1nc2ccccc2c(=O)[nH]1 the results were EBV gp42 inh inactive, MLLE-PAM2 inh inactive, eIF4E-4G inh inactive, PABP polyA inh inactive and eIF4H FP inh inactive.
`CNc1ccc(-c2cccc(C#N)c2)cn1` gave MLLE-PAM2 inh inactive.
`CCOC(=O)c1c(NC(=S)NC)sc2c1CC(C)(C)SC2` gave EBV gp42 inh inactive, MLLE-PAM2 inh inactive, eIF4E-4G inh inactive, PABP polyA inh inactive and eIF4H FP inh 52.
For COc1cc(Cl)c(C)cc1NC(=O)CSc1sc2c(O)cc(=O)[nH]c2c1C#N the results were MLLE-PAM2 inh inactive, PABP polyA inh active and eIF4H FP inh 71.
CC(NS(=O)(=O)c1cccc(C(=O)N(C)Cc2ccc(N3CCOCC3)cc2)c1)c1ccccc1 (configuration not stated) was read as MLLE-PAM2 inh inactive.
COc1cccc(CCNc2ccc(N3C(=O)CC(C)C3=O)cc2[N+](=O)[O-])c1 (configuration not stated) was read as EBV gp42 inh inactive, MLLE-PAM2 inh inactive, eIF4E-4G inh inactive, PABP polyA inh inactive and eIF4H FP inh inactive.
`Cc1csc(NC(=O)CS(=O)(=O)c2ccccc2)n1` gave EBV gp42 inh inactive, MLLE-PAM2 inh inactive, eIF4E-4G inh inactive, PABP polyA inh active and eIF4H FP inh 83.4.
Nc1nc2c(s1)COc1ccccc1-2 was read as EBV gp42 inh inactive, MLLE-PAM2 inh inactive, eIF4E-4G inh inactive, PABP polyA inh inactive and eIF4H FP inh inactive.
Screening N#CC1=C2SCN(c3ccc(F)cc3)CN2C(=O)CC1c1cccc(F)c1 (configuration not stated) returned EBV gp42 inh inactive, MLLE-PAM2 inh inactive, eIF4E-4G inh inactive, PABP polyA inh inactive and eIF4H FP inh 43.
`COCCNC(=O)c1cccc(OC2CCN(Cc3ccc(Cl)c(F)c3)CC2)c1` gave MLLE-PAM2 inh inactive, PABP polyA inh inactive and eIF4H FP inh inactive.
